The full ranking holds about 81,000 sequences; the median of “one-hybrid fitness for binding parS DNA” is about -0.17, and the highest 2% start at about 0.51. For the sample, the highest values were picked, then their nearest neighbours and some sequences at random.
B1: Caulobacter ParB omega fusion; a variant is named by its letters at X, in order, B8GW30 (parent)
chain: MESVVVGEPGMSEGRRGLGRGLSALLGEVDAAPAQAPGEQLGGSREAPIEILQRNPDQPRRTFREEDLEDLSNSIREKGVLQPILVRPSPDTAGEYQIVAGERAWRAAQRAGLKTVPIMVRELDDLAVLEIGIIENVQRADLNVLEEALSYKVLMEKFERTQENIAQTIGKSXSHVANXMRLLXLPDEVQSYLVSGELTAXHARAIAAAADPVALAKQIIEGGLSVRETEALARKAPNLSAGKSKGGRPPRVKDTDTQALESDLSSVLGLDVSIDHRGSTGTLTITYATLEQLDDLCNRLTRGI

Variants of: B1
Assay: one-hybrid fitness for binding parS DNA (scaled: cognate 1, non-cognate 0); higher = stronger binding
Conditions: with parS DNA site
Summary of the method: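 The reporter was HIS3, with the binding site 19 bp from the promoter, in E. coli USO used for bacterial one-hybrid selection of Caulobacter ParB libraries with four specificity codons randomised. Growth was on M9 lacking histidine, with 0.1 mM IPTG and 5 mM 3-AT, for 48 hours at 37°C. Illumina sequencing covered plasmids before and after selection; three replicate libraries were pooled and variants with under 10 reads dropped. A fitness score is the log change in variant-to-wild-type read ratio, rescaled to the cognate and non-cognate references.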

Row | Variant | one-hybrid fitness for binding parS DNA
1 | CARA | ≤ 0.2
2 | PAYT | ≤ 0.2
3 | APAI | ≤ 0.2
4 | YGRH | ≤ 0.2
5 | RAHK | ≤ 0.2
6 | RASF | 0.234
7 | RALG | 1.01
8 | RALP | ≤ 0.2
9 | RASG | 1
10 | RAGP | ≤ 0.2
11 | RAHP | 0.241
12 | RASR | ≤ 0.2
13 | RAGH | 0.268
14 | RALD | ≤ 0.2
15 | RAGG | 0.99
16 | RAHG | 1.01
17 | ACSG | ≤ 0.2
18 | LMLS | ≤ 0.2
19 | QSHN | ≤ 0.2
20 | TPPK | ≤ 0.2
21 | GNDG | ≤ 0.2
22 | GGIR | ≤ 0.2
23 | HVTA | ≤ 0.2
24 | LPSV | ≤ 0.2
25 | VEFL | ≤ 0.2
26 | RADD | ≤ 0.2

Row | Variant | one-hybrid fitness for binding parS DNA
27 | RADN | 0.372
28 | RAQY | 0.469
29 | RAQK | ≤ 0.2
30 | RAQG | 1
31 | RADG | 0.908
32 | QSRC | ≤ 0.2
33 | AVDS | ≤ 0.2
34 | RKHM | 0.21
35 | RKRM | 0.281
36 | RKHQ | ≤ 0.2
37 | RKRK | ≤ 0.2
38 | RKHC | 0.882
39 | RKLM | 0.272
40 | RKLR | ≤ 0.2
41 | RKSH | ≤ 0.2
42 | RKSC | 0.812
43 | RKSD | ≤ 0.2
44 | RKLC | 0.921
45 | RKRC | 0.737
46 | DVNN | ≤ 0.2
47 | VNYS | ≤ 0.2
48 | PWEG | ≤ 0.2
49 | NNLY | ≤ 0.2
50 | VLIA | ≤ 0.2
51 | VPYR | ≤ 0.2
52 | LEDT | ≤ 0.2

Row | Variant | one-hybrid fitness for binding parS DNA
53 | PHLT | ≤ 0.2
54 | MREY | ≤ 0.2
55 | RKCC | 0.908
56 | RKYR | ≤ 0.2
57 | RKNP | ≤ 0.2
58 | RKND | ≤ 0.2
59 | RKDF | ≤ 0.2
60 | RKYC | 0.925
61 | RKDR | ≤ 0.2
62 | RKYQ | 0.213
63 | RKNC | 0.806
64 | RKDC | 0.923
65 | RKCH | ≤ 0.2
66 | RKCD | ≤ 0.2
67 | IKIT | ≤ 0.2
68 | LFDR | ≤ 0.2
69 | IRTA | ≤ 0.2
70 | MSDQ | ≤ 0.2
71 | EAWR | ≤ 0.2
72 | DRKV | ≤ 0.2
73 | LAGW | ≤ 0.2
74 | RPIL | ≤ 0.2
75 | QIFK | ≤ 0.2
76 | ANVG | ≤ 0.2
77 | RTRQ | ≤ 0.2
78 | RTRG | 0.908

Row | Variant | one-hybrid fitness for binding parS DNA
79 | RTGG | 0.997
80 | RTHP | ≤ 0.2
81 | RTGH | ≤ 0.2
82 | RTGM | 0.33
83 | RTRN | 0.396
84 | RTLG | 1.02
85 | RTHN | 0.45
86 | RTLR | ≤ 0.2
87 | RTHG | 1.01
88 | RTLQ | ≤ 0.2
89 | DCRS | ≤ 0.2
90 | IAEG | ≤ 0.2
91 | SAYT | ≤ 0.2
92 | MHTF | ≤ 0.2
93 | PSYT | ≤ 0.2
94 | VTEN | ≤ 0.2
95 | RTYG | 1.02
96 | NTYG | ≤ 0.2
97 | RTYQ | ≤ 0.2
98 | HADL | ≤ 0.2
99 | RIPT | 0.549
100 | RIIT | 0.715
101 | RIPN | ≤ 0.2
102 | RIPP | ≤ 0.2
103 | REPT | ≤ 0.2
104 | RIIN | 0.379

Row | Variant | one-hybrid fitness for binding parS DNA
105 | RCPT | 0.604
106 | RPPT | ≤ 0.2
107 | RIIK | ≤ 0.2
108 | YDNV | ≤ 0.2
109 | FNSY | ≤ 0.2
110 | TSTS | ≤ 0.2
111 | SATQ | ≤ 0.2
112 | RMWK | ≤ 0.2
113 | RLRL | ≤ 0.2
114 | KRHS | ≤ 0.2
115 | PLTH | ≤ 0.2
116 | RACN | 0.41
117 | RACT | 0.852
118 | RAQT | 0.894
119 | RAHM | 0.329
120 | RAYM | 0.324
121 | RAQF | 0.229
122 | RAHT | 0.928
123 | RAHH | 0.26
124 | RAQM | 0.31
125 | RAYT | 0.904
126 | RAYR | ≤ 0.2
127 | RACD | ≤ 0.2
128 | MLRS | ≤ 0.2
129 | GTET | ≤ 0.2
130 | SSAG | ≤ 0.2

Row | Variant | one-hybrid fitness for binding parS DNA
131 | DLPN | ≤ 0.2
132 | DGPD | ≤ 0.2
133 | NYGR | ≤ 0.2
134 | SRPW | ≤ 0.2
135 | LATK | ≤ 0.2
136 | AQEG | ≤ 0.2
137 | QIWY | ≤ 0.2
138 | RASY | 0.459
139 | RART | 0.836
140 | RASQ | ≤ 0.2
141 | RAST | 0.911
142 | RAGR | ≤ 0.2
143 | RARF | 0.28
144 | RARQ | ≤ 0.2
145 | RAGT | 0.92
146 | RANT | 0.907
147 | RANN | 0.434
148 | RAGQ | ≤ 0.2
149 | RAND | 0.215
150 | PKYV | ≤ 0.2
151 | APEG | ≤ 0.2
152 | FICL | ≤ 0.2
153 | GDRF | ≤ 0.2

— a collection of fitness landscapes (doi:10.1016/j.celrep.2020.107928)
